Data on 1 sequence can be found in publication PMC7862700, “An all-to-all approach to the identification of sequence-specific readers for epigenetic DNA modifications on cytosine”.

What all share (assay): DAPPL (digital affinity profiling via proximity ligation, sequencing); 10 mM Tris-HCl pH 7.5, 50 mM NaCl, 1 mM DTT, 4% glycerol, room temperature, 30 min; GST-TFs on glutathione beads, 16-mer random dsDNA library, 0.1% formaldehyde crosslink after washing; high values mean tight binding
The target in one assay is T1, FEV (Homo sapiens, UniProt Q99581 1-238).
T1 sequence: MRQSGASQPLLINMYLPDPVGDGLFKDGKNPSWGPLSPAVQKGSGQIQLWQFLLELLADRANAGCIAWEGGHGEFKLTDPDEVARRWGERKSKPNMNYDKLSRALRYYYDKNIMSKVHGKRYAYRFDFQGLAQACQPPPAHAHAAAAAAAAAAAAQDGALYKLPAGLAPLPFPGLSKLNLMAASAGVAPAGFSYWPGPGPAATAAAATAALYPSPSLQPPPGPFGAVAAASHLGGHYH
Particulars: protein: recombinant; tags: N-terminal GST; dsDNA, one strand shown. In outline:
(§1)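 Binding signal is defined as a hexamer's read frequency for one factor over its frequency for the tag-only sample. To obtain reads, GST-fused human transcription factors were expressed in yeast, captured on glutathione beads, barcoded with DNA and pooled with that sample. Pools met 200 nmole of a 16-mer random double-stranded DNA library in Tris/NaCl/DTT/glycerol buffer for 30 min at room temperature before washing, 0.1% formaldehyde crosslinking, proximity ligation (BsaI/T4 ligase, 1 h, 37 °C), PCR and Illumina NextSeq500 sequencing.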

Another assay deals with ETV5 (Homo sapiens, UniProt P41161 1-510). Particulars: protein: recombinant; tags: N-terminal GST; dsDNA, one strand shown. In outline: as §1
Chain of ETV5 (P41161 whole entry): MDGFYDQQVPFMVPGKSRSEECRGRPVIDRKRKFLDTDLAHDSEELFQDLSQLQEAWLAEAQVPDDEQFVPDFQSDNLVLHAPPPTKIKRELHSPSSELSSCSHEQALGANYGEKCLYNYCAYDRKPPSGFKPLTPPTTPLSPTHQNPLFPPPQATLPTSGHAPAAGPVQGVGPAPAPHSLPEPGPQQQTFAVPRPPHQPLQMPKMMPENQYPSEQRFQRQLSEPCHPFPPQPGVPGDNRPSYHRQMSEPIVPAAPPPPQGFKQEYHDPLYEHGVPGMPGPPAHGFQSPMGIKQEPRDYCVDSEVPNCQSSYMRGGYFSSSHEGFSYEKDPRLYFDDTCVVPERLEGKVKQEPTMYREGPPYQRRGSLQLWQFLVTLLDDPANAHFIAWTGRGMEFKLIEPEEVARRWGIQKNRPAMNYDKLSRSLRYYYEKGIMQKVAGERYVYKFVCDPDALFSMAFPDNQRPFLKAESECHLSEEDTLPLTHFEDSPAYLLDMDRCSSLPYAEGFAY
The target in another assay is HSF1 (Homo sapiens, UniProt Q00613 1-529). Particulars: protein: recombinant; tags: N-terminal GST; chain copies: 3; dsDNA, one strand shown. In outline:
as §1

In a further assay the target is T2, SPIC (Homo sapiens, UniProt Q8N5J4 1-248).
T2 sequence: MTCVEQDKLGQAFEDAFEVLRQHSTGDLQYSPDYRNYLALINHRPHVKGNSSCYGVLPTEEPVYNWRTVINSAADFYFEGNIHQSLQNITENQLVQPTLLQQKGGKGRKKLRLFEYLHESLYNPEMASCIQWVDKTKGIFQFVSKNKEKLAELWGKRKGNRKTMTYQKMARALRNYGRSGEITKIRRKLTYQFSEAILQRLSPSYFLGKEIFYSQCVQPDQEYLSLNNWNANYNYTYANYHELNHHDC
Particulars: protein: recombinant; tags: N-terminal GST; dsDNA, one strand shown. In outline: as §1

The target of another assay is ELF4 (Homo sapiens, UniProt Q99607 1-663). The conditions noted are these: protein: recombinant; tags: N-terminal GST; dsDNA, one strand shown. An outline of the steps: as §1
Chain of ELF4 (Q99607 whole entry): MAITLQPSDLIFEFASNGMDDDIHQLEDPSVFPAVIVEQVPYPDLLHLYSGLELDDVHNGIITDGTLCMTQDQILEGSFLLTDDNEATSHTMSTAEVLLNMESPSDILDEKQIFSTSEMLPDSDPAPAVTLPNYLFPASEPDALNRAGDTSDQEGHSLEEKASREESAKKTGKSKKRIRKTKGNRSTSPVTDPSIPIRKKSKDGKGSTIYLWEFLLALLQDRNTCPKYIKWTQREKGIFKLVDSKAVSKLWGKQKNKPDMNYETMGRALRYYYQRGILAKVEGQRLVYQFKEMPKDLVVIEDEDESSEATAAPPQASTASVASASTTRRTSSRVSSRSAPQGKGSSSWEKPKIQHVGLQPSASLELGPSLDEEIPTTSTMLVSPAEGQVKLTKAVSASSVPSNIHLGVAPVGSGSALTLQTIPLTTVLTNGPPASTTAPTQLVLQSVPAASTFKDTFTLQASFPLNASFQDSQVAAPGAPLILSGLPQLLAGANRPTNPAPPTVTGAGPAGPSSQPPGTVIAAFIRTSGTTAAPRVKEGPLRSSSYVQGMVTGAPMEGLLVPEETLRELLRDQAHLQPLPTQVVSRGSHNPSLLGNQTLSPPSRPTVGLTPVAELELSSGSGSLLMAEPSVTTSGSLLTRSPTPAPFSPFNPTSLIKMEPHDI
For a further assay, the target named is T3, ELK4 (Homo sapiens, UniProt P28324-2 1-405).
T3 sequence: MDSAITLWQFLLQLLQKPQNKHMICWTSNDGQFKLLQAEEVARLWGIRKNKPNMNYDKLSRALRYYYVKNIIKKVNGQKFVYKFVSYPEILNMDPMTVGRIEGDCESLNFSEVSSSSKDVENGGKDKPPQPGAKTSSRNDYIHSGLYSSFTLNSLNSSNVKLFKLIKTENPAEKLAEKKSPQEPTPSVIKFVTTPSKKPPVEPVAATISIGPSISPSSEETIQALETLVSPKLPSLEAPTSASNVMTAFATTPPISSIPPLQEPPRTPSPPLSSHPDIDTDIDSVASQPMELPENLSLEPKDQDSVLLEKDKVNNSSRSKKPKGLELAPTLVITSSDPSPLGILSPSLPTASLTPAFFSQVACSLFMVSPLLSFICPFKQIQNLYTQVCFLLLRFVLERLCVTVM
The conditions noted are these: protein: recombinant; tags: N-terminal GST; dsDNA, one strand shown. An outline of the steps: as §1

In another assay the target is T4, ETV2 (Homo sapiens, UniProt O00321 1-342).
T4 sequence: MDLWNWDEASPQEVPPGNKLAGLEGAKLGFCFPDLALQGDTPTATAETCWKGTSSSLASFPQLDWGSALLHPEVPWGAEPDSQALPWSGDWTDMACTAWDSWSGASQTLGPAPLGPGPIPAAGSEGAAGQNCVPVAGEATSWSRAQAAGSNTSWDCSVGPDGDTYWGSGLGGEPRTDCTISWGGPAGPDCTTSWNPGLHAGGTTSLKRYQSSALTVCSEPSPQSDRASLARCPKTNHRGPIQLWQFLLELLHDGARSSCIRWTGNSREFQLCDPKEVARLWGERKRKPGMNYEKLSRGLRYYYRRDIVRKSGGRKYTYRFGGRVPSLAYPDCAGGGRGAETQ
The conditions noted are these: protein: recombinant; tags: N-terminal GST; dsDNA, one strand shown. In outline: as §1

In the next assay the target is T5, ELF3 (Homo sapiens, UniProt P78545 1-371).
T5 sequence: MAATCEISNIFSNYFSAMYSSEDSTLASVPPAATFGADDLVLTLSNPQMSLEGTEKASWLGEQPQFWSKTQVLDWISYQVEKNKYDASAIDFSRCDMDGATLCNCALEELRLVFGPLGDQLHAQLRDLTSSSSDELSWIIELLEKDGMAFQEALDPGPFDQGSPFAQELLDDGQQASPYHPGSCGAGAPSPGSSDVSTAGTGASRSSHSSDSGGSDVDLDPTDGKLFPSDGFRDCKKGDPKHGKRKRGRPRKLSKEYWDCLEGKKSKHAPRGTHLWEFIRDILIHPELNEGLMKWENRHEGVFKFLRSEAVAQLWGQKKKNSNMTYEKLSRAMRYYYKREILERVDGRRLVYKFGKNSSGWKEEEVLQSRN
Particulars: protein: recombinant; tags: N-terminal GST; dsDNA, one strand shown. In outline:
as §1

Another assay has as its target CRX (Homo sapiens, UniProt O43186 1-299). Particulars: protein: recombinant; tags: N-terminal GST; dsDNA, one strand shown. An outline of the steps: as §1
In the next assay the target is ETV1 (Homo sapiens, UniProt P50549 1-477). Particulars: protein: recombinant; tags: N-terminal GST; dsDNA, one strand shown. In outline: as §1
Chain of ETV1 (P50549 whole entry): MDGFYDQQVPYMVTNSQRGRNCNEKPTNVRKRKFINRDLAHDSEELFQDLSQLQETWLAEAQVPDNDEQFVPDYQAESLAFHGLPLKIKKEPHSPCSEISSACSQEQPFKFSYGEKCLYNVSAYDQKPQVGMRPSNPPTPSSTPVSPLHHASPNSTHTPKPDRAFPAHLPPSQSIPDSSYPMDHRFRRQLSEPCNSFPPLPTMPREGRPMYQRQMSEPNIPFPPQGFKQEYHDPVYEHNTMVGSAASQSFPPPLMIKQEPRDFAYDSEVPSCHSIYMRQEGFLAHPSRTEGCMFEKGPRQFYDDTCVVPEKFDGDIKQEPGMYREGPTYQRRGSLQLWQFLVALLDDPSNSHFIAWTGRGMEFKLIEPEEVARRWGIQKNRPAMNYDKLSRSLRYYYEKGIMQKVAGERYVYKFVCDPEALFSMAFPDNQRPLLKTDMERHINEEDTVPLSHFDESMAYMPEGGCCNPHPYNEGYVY
A further assay deals with T6, ERF (Homo sapiens, UniProt P50548 1-548).
T6 sequence: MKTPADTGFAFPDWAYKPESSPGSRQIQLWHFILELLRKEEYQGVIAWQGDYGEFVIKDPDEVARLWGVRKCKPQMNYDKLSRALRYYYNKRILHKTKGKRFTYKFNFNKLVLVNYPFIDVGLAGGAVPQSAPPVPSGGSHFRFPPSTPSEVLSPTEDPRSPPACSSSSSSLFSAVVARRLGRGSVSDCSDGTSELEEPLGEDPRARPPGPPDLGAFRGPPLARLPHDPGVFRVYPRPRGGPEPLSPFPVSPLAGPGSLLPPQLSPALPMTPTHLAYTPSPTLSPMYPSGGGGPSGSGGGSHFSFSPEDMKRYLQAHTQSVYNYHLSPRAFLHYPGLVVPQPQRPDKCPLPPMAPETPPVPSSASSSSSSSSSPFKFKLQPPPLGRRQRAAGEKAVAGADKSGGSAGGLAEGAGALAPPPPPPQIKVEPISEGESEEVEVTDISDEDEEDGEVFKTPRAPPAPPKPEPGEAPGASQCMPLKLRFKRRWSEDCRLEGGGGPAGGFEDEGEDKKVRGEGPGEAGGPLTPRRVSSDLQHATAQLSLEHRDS
Particulars: protein: recombinant; tags: N-terminal GST; dsDNA, one strand shown. In outline:
as §1

Another assay addresses T7, ETV3L (Homo sapiens, UniProt Q6ZN32 1-361).
T7 sequence: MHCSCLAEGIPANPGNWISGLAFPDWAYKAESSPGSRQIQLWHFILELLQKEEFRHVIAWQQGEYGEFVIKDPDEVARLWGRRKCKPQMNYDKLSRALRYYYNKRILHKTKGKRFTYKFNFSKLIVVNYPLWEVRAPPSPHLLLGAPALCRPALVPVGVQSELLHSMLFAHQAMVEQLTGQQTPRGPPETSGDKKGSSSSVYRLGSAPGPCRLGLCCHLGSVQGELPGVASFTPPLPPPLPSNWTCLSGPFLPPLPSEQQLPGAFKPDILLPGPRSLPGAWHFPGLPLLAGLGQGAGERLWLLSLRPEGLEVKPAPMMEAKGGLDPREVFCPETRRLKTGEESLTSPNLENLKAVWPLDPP
The conditions noted are these: protein: recombinant; tags: N-terminal GST; dsDNA, one strand shown. An outline of the steps:
as §1

In a further assay the target is T8, ETS2 (Homo sapiens, UniProt P15036 1-469).
T8 sequence: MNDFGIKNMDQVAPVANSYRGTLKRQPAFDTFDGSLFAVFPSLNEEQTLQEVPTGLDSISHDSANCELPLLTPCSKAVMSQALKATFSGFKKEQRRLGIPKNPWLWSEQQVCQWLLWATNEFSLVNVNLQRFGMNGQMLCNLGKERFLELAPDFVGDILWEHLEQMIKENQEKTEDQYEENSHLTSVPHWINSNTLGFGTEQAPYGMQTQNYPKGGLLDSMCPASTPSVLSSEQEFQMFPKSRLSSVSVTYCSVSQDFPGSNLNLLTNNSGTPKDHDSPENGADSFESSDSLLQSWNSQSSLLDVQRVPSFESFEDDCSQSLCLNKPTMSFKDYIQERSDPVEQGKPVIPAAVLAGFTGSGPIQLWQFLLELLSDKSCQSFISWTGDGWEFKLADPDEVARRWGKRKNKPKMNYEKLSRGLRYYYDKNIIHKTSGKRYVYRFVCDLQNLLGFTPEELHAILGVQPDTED
The conditions noted are these: protein: recombinant; tags: N-terminal GST; dsDNA, one strand shown. An outline of the steps: as §1

The target of another assay is T9, SPDEF (Homo sapiens, UniProt O95238 1-335).
T9 sequence: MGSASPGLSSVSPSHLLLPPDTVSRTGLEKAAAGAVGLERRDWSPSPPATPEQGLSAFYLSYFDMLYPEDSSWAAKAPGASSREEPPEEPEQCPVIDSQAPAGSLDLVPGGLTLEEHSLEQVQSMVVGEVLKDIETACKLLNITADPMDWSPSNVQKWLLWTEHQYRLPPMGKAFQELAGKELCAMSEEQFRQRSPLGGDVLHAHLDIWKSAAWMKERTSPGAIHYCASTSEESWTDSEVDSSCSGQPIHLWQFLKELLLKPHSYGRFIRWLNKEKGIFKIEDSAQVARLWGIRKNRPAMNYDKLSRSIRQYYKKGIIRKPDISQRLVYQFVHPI
The conditions noted are these: protein: recombinant; tags: N-terminal GST; dsDNA, one strand shown. An outline of the steps:
as §1

A further assay concerns the target T10, ETV7 (Homo sapiens, UniProt Q9Y603 1-341).
T10 sequence: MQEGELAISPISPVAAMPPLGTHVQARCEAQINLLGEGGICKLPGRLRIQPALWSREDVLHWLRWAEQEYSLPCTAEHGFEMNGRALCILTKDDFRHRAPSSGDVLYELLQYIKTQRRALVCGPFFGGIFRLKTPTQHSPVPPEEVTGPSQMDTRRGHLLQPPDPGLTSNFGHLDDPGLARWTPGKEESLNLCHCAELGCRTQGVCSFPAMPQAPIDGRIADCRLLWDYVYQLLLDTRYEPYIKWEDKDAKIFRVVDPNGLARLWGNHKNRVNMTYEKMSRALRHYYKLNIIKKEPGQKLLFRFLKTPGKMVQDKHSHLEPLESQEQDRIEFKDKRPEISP
Particulars: protein: recombinant; tags: N-terminal GST; dsDNA, one strand shown. In outline: as §1

In a further assay the target is T11, ELF5 (Homo sapiens, UniProt Q9UKW6-2 1-255).
T11 sequence: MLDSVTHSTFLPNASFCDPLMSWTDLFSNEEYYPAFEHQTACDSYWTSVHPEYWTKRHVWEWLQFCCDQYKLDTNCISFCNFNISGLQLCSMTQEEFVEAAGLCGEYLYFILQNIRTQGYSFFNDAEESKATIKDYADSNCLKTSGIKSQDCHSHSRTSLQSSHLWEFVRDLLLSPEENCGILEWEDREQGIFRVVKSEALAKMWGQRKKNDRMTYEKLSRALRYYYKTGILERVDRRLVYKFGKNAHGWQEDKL
Particulars: protein: recombinant; tags: N-terminal GST; dsDNA, one strand shown. An outline of the steps:
as §1

The target of a further assay is T12, ETV3 (Homo sapiens, UniProt P41162-2 1-143).
T12 sequence: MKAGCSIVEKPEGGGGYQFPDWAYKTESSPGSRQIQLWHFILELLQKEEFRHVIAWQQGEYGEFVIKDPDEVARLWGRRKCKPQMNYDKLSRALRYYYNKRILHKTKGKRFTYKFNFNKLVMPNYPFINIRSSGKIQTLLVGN
The conditions noted are these: protein: recombinant; tags: N-terminal GST; dsDNA, one strand shown. An outline of the steps:
as §1

Another assay addresses ETV6 (Homo sapiens, UniProt P41212 1-452). Particulars: protein: recombinant; tags: N-terminal GST; dsDNA, one strand shown. An outline of the steps: as §1

Chain of ETV6 (P41212 whole entry): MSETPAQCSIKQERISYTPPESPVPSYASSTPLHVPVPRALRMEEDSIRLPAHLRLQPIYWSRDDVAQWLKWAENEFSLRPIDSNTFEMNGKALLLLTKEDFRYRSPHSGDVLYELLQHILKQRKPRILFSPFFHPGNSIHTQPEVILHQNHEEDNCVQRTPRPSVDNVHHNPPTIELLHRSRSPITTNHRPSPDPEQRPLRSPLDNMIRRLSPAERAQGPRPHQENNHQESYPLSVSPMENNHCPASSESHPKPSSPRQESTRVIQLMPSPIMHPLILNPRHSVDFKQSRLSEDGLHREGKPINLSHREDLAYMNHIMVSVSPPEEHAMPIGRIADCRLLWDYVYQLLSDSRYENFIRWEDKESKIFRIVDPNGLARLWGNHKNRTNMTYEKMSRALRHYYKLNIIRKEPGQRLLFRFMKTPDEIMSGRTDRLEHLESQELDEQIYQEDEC
Chain of HSF1 (Q00613 whole entry): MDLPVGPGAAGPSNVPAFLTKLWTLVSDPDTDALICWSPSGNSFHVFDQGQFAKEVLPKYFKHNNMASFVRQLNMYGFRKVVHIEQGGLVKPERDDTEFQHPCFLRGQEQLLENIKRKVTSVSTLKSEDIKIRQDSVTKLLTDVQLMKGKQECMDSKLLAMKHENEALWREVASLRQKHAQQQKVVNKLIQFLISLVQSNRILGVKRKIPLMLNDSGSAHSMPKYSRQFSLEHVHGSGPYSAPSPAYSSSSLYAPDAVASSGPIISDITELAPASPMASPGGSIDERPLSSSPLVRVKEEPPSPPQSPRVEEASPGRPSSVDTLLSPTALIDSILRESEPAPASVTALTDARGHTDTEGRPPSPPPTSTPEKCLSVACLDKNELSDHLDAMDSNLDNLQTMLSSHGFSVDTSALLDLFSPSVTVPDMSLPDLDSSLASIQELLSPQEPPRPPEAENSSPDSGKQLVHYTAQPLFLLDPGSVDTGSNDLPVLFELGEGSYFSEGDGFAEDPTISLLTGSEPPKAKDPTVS
Chain of CRX (O43186 whole entry): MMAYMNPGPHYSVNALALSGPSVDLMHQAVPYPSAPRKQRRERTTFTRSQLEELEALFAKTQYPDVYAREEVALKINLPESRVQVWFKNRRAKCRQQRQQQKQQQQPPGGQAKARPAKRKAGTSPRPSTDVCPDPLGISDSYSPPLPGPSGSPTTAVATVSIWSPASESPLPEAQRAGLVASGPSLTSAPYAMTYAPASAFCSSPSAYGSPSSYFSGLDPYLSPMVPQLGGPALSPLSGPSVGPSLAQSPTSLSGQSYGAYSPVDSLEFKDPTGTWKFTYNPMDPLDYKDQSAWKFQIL

In the case of ACAATA, the binding signal with FEV is 1.13 fold enrichment (6-mer frequency, TF over GST control); in the assay with ETV5, 1.15 fold enrichment (6-mer frequency, TF over GST control); with HSF1, 1.16 fold enrichment (6-mer frequency, TF over GST control); with SPIC, 1.12 fold enrichment (6-mer frequency, TF over GST control); with ELF4, 1.16 fold enrichment (6-mer frequency, TF over GST control); in the assay with ELK4 it was 1.22 fold enrichment (6-mer frequency, TF over GST control). The binding signal was 1.2 fold enrichment (6-mer frequency, TF over GST control) with ETV2; 1.33 fold enrichment (6-mer frequency, TF over GST control) in the assay with ELF3; 1.19 fold enrichment (6-mer frequency, TF over GST control) with CRX; 1.13 fold enrichment (6-mer frequency, TF over GST control) with ETV1; 1.21 fold enrichment (6-mer frequency, TF over GST control) in the assay with ERF; 1.14 fold enrichment (6-mer frequency, TF over GST control) with ETV3L. Besides, the binding signal with ETS2 is 1.15 fold enrichment (6-mer frequency, TF over GST control); with SPDEF, 1.15 fold enrichment (6-mer frequency, TF over GST control); in the assay with ETV7, 1.07 fold enrichment (6-mer frequency, TF over GST control); with ELF5, 1.09 fold enrichment (6-mer frequency, TF over GST control); with ETV3, 1.21 fold enrichment (6-mer frequency, TF over GST control); with ETV6, 1.18 fold enrichment (6-mer frequency, TF over GST control).
